According to PubChem BioAssay (NCATS):
Results filed as inconclusive are left out. Entries that show only a call come without a potency. Values without a mark were called inactive. The source made the active and inactive calls. The call rests on the fitted dose curve; in most records, active means well fitted curve in the direction sought with a large enough effect; inconclusive means small, poorly fitted or top-dose-only effect, or another doubt; inactive means no such curve, though single readings can be large; an effect the other way counts as inactive or inconclusive.

Tests used:
[1] = molecular target: Calcium and integrin-binding protein 1 (Homo sapiens) (UniProt Q99828); assay: Primary qHTS for Identification of Calcium Integrin Binding Protein 1 (CIB1) Competitor (AID 1508620);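 further: GST tagged CIB1 binding a fluorescein labelled alphaIIb integrin peptide tracer; top concentration of the series differs between compounds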
Procedure, shortened: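 Fluorescence polarization competition: GST-tagged CIB1 (1 uM final) preincubated with compound 15 min at room temperature, then FITC-labelled alphaIIb peptide (100 nM final) added. After 15 min at room temperature, polarization read at Ex 480/Em 540.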

[2] = Primary qHTS for small molecule stabilizers of the endoplasmic reticulum resident proteome: Secreted ER Calcium Modulated Protein (SERCaMP) assay (AID 1508630)
Procedure, shortened: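 The SH-SY5Y reporter protocol was run at 3 concentrations up to 38.3 uM (primary) or 11 concentrations (follow-up): 16 h compound, 100 nM thapsigargin for 4 h, then extracellular luciferase luminescence.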

Sequence of Calcium and integrin-binding protein 1 (Homo sapiens) (Q99828 whole entry, looked up): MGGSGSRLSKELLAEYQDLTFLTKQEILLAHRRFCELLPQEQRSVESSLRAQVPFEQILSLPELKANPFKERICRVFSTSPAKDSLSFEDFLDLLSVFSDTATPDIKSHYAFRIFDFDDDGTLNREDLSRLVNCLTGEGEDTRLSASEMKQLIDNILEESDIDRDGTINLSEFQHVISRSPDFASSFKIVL

Compound: CC(C)C[C@H](CC(=O)NO)C(=O)N[C@@H](Cc1ccc2ccccc2c1)C(=O)N[C@@H](C)C(=O)NCCN
- Potency [1]: inactive

Compound: COc1ccc(CCC(=O)c2c(O)cc(O)cc2O[C@@H]2O[C@H](CO)[C@@H](O)[C@H](O)[C@H]2O)cc1
- Potency [1]: inactive

Compound: O=S(=O)(Nc1ccccn1)c1ccc(N=Cc2c(O)[nH]c3ccc4ncsc4c23)cc1
- Potency [1]: inactive

Compound: CC(=O)O[C@@H]1[C@@H](CO)O[C@@](CO)(O[C@H]2O[C@H](COC(=O)/C=C/c3ccccc3)[C@@H](O)[C@H](O)[C@H]2O)[C@H]1O
- Potency [1]: inactive

Compound: COc1cc2occc2c(O[C@@H]2O[C@H](CO)[C@@H](O)[C@H](O)[C@H]2O)c1CCC(=O)O
- Potency [1]: inactive

Compound: CC1C=CC2CCCCC2C1CCC1CC(O)CC(=O)O1 (stereo unspecified)
- Potency [1]: inactive

Compound: CC(C)[C@@H]1C(=O)N(S(C)(=O)=O)[C@@H]2CCN(C(=O)/C=C/CN3CCCCC3)[C@H]21
- Potency [1]: inactive

Compound: CC1(C)C[C@H](O)C[C@@]2(C)OC(=O)C=C12
- Potency [1]: inactive

Compound: COc1ccc(C(O)C(C)OC2OC(CO)C(O)C(O)C2O)cc1 (stereo unspecified)
- Potency [1]: inactive

Compound: C=C1[C@@H]2CC[C@@H]3[C@@](CCC4C(C(=O)O)(C(=O)O)C[C@@H](O[C@@H]5O[C@H](CO)[C@@H](O)[C@H](O)[C@H]5OC(=O)CC(C)C)C[C@]43C)(C2)[C@H]1O (stereo partly specified)
- Potency [1]: inactive

Compound: Cc1c2cc(c(C(=O)O)c1C)OC1OC(C(O)C(O)C1O)C(O)C(O)C1OC(O2)C(O)C(O)C1O (stereo unspecified)
- Potency [1]: inactive

Compound: CC1CC(=O)C2=C(CCC3(O)C(O)c4c(O)cccc4C(=O)C23O)C1 (stereo unspecified)
- Potency [1]: inactive

Compound: COc1ccc(C2(O)c3ccccc3NC(=O)C2O)cc1 (stereo unspecified)
- Potency [1]: inactive

Compound: C(#Cc1nc2ncccc2nc1OCCN1CCCC1)c1ccccc1
- Potency [1]: inactive

Compound: Nc1nc2c(c(=O)[nH]1)C[C@@H](CCc1ccc(C(=O)N[C@@H](CCC(=O)O)C(=O)O)cc1)CN2
- Potency [1]: inactive

Compound: Cn1nnc(-c2ccc(-c3ccc(N4C[C@H](CO)OC4=O)cc3F)cn2)n1
- Potency [1]: inactive

Compound: COc1cc2c(cc1OC)[C@@H]1[C@H](O)[C@@H](OC)C=C3CCN(C2)[C@H]31
- Potency [1]: inactive

Compound: CC(C)(O)/C=C/C1=CC(=O)[C@@](C)(O)C[C@H]1O
- Potency [1]: inactive

Compound: CCCC(=O)NCCc1csc(-c2ccc(Cl)cc2)n1
- Potency [1]: inactive

Compound: Cc1nc(Nc2n[nH]c3c2CN(C(=O)NC(CN(C)C)c2ccccc2)C3(C)C)c2sccc2n1 (stereo unspecified)
- Potency [1]: inactive

Compound: CC(O)CCC1C(CO[C@@H]2O[C@H](CO)[C@@H](O)[C@H](O)[C@H]2O)CC(O)CC1(C)C (stereo partly specified)
- Potency [1]: inactive

Compound: CC(CCC1(O)OC2CC3C4CCC5CC(O[C@@H]6O[C@H](CO)[C@@H](O)[C@H](O)[C@H]6O[C@@H]6O[C@@H](C)[C@H](O)[C@@H](O)[C@H]6O)C(O)CC5(C)C4CCC3(C)C2C1C)CO[C@@H]1O[C@H](CO)[C@@H](O)[C@H](O)[C@H]1O (stereo partly specified)
- Potency [1]: inactive

Compound: CC(C)c1cc(C(=O)N2CC[C@@H](NC(=O)C3CC3)C2)n[nH]1
- Potency [1]: inactive

Compound: Cc1cccc2c1NC(=O)C2(c1ccc(O)cc1)c1ccc(O)cc1
- Potency [1]: inactive

Compound: CCC(C)C(=O)OC1CC(O)C23C4OCC5(C(O)CC2C1(C)C(O)O4)C3C(=O)CC1(C)C(c2ccoc2)CC2OC215 (stereo unspecified)
- Potency [1]: inactive

Compound: Cc1nc2ccc(Oc3ccc(F)cc3)cc2c(=O)n1C[C@H]1CCCN(C(C)C)C1
- Potency [1]: inactive

Compound: COc1cc(N2CCOCC2)ccc1Nc1ncc(Cl)c(Nc2ccccc2NS(C)(=O)=O)n1
- Potency [1]: inactive

Compound: C=C(CO[C@@H]1O[C@H](CO[C@@H]2OC[C@](O)(CO)[C@H]2O)[C@@H](O)[C@H](O)[C@H]1O)C1Cc2cc(C(C)=O)ccc2O1 (stereo partly specified)
- Potency [1]: inactive

Compound: COc1cc(OC)cc(C(=O)Nc2ccc(Cl)c(-c3nc4ccc(N(C)C)cc4[nH]3)c2)c1
- Potency [1]: inactive

Compound: COc1ncc(Nc2ncc([C@H](C)N3CCN(S(C)(=O)=O)CC3)cc2-c2nc(C)nc(N)n2)cc1F
- Potency [1]: inactive

Compound: CC(C)=CCC/C(C)=C/CC/C(C)=C/COC1OC(COC2OCC(OC3OCC(O)C(O)C3O)C(O)C2O)C(O)C(OC2OC(C)C(OC3OC(C)C(OC4OCC(OC5OC(C)C(O)C(O)C5O)C(O)C4O)C(O)C3O)C(O)C2O)C1O (stereo unspecified)
- activity change, negative = inhibition [1]: 4.51% [at 12.4 µM]

Compound: C/C1=C\CC[C@]2(C)O[C@@H]2[C@H](O)[C@H](C(C)C)[C@H](OC(=O)/C=C/c2ccccc2)C1
- Potency [1]: inactive

Compound: C=C1CC2C(C)(CCC(=O)O)C(C(C)(C)O)CCC2(C)C2C(=O)OC(C)(C(=O)OC)C(=O)C12C (stereo unspecified)
- Potency [1]: inactive

Compound: CCC(O)C(C)C1CCC(C(C)C(=O)O)O1 (stereo unspecified)
- Potency [1]: inactive

Compound: Cc1cc(N(C)C)ccc1-c1nc2ccc(-c3nc4ccc(N5CCN(C)CC5)cc4[nH]3)cc2[nH]1
- Potency [1]: inactive

Compound: C[C@@]12CC[C@@H]3[C@@](CC[C@H]4[C@@]3(C)CCC[C@@]4(C)C(=O)O)(CC1=O)C2
- Potency [1]: inactive

Compound: CC1(C)CC2C(C1)C(C)(O)C13CC1(COC3=O)C2O (stereo unspecified)
- Potency [1]: inactive

Compound: COc1cc2c(NC3CCN(CC4CCCCC4)CC3)nc(N3CCCN(C(C)C)CC3)nc2cc1OCCCN1CCCCC1
- Potency [1]: inactive

Compound: CC(C)=CCC/C(C)=C/Cc1ccc(O)c(C2OC(=O)c3cc(C(=O)O)cc(O)c32)c1O (stereo unspecified)
- Potency [1]: inactive

Compound: CC(=O)O[C@H]1C(=O)[C@@]2(C)[C@H]([C@H](OC(=O)c3ccccc3)[C@]3(O)C[C@H](OC(=O)[C@H](O)[C@@H](NC(=O)c4ccccc4)c4ccccc4)C(C)=C1C3(C)C)[C@]1(OC(C)=O)CO[C@@H]1C[C@@H]2O
- outcome [2]: inactive

Compound: CC(C)=CCCC1(C)C=Cc2c(c(C)cc3c2[nH]c2ccccc23)O1 (stereo unspecified)
- outcome [2]: inactive
